“And” between values parts separate entries of the source, which are not always exact repeats. Equal entries are not always repeated. Results filed as inconclusive are left out. Entries that show only a call come without a potency. The source made the active and inactive calls. Calls follow the shape of the dose curve; as a rule, active = well fitted cell-killing curve with a large enough effect; inconclusive = small, poorly fitted or top-dose-only effect; inactive = no such curve, though single readings can be large or run the other way.
assay: qHTS of pediatric cancer cell lines to identify multiple opportunities for drug repurposing: Primary screen for Saos-2 cells (AID 1347097); details: Saos-2 viability, CellTiter-Glo ATP luminescence, 48 h; series mostly up to 46 µM; activity change, negative = cytotoxic: at the top concentration; also: nearly all actives have a fitted effect of over 40% in size
Procedure, shortened: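 500-1,000 cells/well; 5 h pre-incubation 37 °C/5% CO2; compound pinned; 48 h; CellTiter-Glo, 15 min RT; luminescence. MIPE 11-pt from 0.78 nM, NPC 8-pt from 0.59 nM final. Bortezomib 2.3 µM final as positive control.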
Potency is read from the fitted curve at half-maximal effect.

**Q.** For Cc1cc2c(C(C)C)c(O)c(O)c(C=O)c2c(O)c1-c1c(C)cc2c(C(C)C)c(O)c(O)c(C=O)c2c1O, which Potency is on record?
**A.** Its Potency is 8.41 µM (active) and 16.6 µM (active).

**Q.** With NS(=O)(=O)c1cc2c(cc1Cl)NC=NS2(=O)=O as the molecule, how does the Potency read?
**A.** The Potency was “inactive”.

**Q.** For COc1cc2c(cc1OC)CN(CCc1ccc(NC(=O)c3cccc4c(=O)c5cccc(OC)c5[nH]c34)cc1)CC2, which “activity change, negative = cytotoxic” value is on record?
**A.** The value was 17.3% (inactive).

**Q.** With CC1(C)SCCN(S(=O)(=O)c2ccc(OCC#CCO)cc2)[C@@H]1C(=O)NO as the molecule, how does the “activity change, negative = cytotoxic” value read?
**A.** Its value is -29.6% (inactive).

**Q.** Which Potency does the source give for CCCc1nc2c(C)cc(-c3nc4ccccc4n3C)cc2n1Cc1ccc(-c2ccccc2C(=O)O)cc1 here?
**A.** Its Potency is “inactive”.

**Q.** With CC(C)NCC(O)COc1ccc(COCCOC(C)C)cc1 (stereo not given) as the molecule, how does the Potency read?
**A.** Its Potency is “inactive”.

**Q.** For NCCc1ccc(O)c(O)c1, which “activity change, negative = cytotoxic” value is on record?
**A.** Its value is 13.3% (inactive).

**Q.** For Oc1ccc(C2CNCCc3c2cc(O)c(O)c3Cl)cc1 (stereo not given), which Potency is on record?
**A.** The Potency was “inactive”.

**Q.** With CCC(C)n1ncn(-c2ccc(N3CCN(c4ccc(OC[C@H]5CO[C@](Cn6cncn6)(c6ccc(Cl)cc6Cl)O5)cc4)CC3)cc2)c1=O (stereo not given in full) as the molecule, how does the “activity change, negative = cytotoxic” value read?
**A.** Its value is -1.02% (inactive).

**Q.** For CCc1ccc(CCOc2ccc(CC3SC(=O)NC3=O)cc2)nc1 (stereo not given), which Potency is on record?
**A.** Its Potency is “inactive”.

**Q.** Which Potency does the source give for O=c1n(CCCN2CCN(c3cccc(Cl)c3)CC2)nc2ccccn12 here?
**A.** The Potency was “inactive”.

**Q.** With CNC(=O)c1ccc(N2C(=S)N(c3ccc(C#N)c(C(F)(F)F)c3)C(=O)C2(C)C)cc1F as the molecule, how does the “activity change, negative = cytotoxic” value read?
**A.** Its value is 3.42% (inactive).

**Q.** For Cc1cnc(NC(=O)C2=C(O)c3ccccc3S(=O)(=O)N2C)s1, which Potency is on record?
**A.** Its Potency is “inactive”.

**Q.** For Nc1ccc(S(=O)(=O)Nc2ccnn2-c2ccccc2)cc1, which Potency is on record?
**A.** Its Potency is “inactive”.

**Q.** For NC(=O)c1cnccn1, which Potency is on record?
**A.** The Potency was “inactive”.

**Q.** With CCCCNc1cc(C(=O)O)cc(S(N)(=O)=O)c1Oc1ccccc1 as the molecule, how does the Potency read?
**A.** The Potency was “inactive”.

**Q.** Which Potency does the source give for Cc1ccccc1C(OCCN(C)C)c1ccccc1 (stereo not given) here?
**A.** Its Potency is “inactive”.

**Q.** With Cc1[nH]c(=O)c(C#N)cc1-c1ccc2nccn2c1 as the molecule, how does the “activity change, negative = cytotoxic” value read?
**A.** Its value is 7.52% (inactive).

**Q.** With OC(CCN1CCCCC1)(c1ccccc1)C1CC2C=CC1C2 (stereo not given) as the molecule, how does the Potency read?
**A.** Its Potency is “inactive”.

**Q.** For NC(=O)c1ccc(I)c([N+](=O)[O-])c1, which “activity change, negative = cytotoxic” value is on record?
**A.** The value was 19.6% (inactive).

**Q.** With CC(c1cc2ccccc2s1)N(O)C(N)=O (stereo not given) as the molecule, how does the Potency read?
**A.** The Potency was “inactive”.

**Q.** With O=C1CCC(N2C(=O)c3ccccc3C2=O)C(=O)N1 (stereo not given) as the molecule, how does the “activity change, negative = cytotoxic” value read?
**A.** Its value is 5.62% (inactive).

**Q.** With O=C(O)COCCN1CCN(C(c2ccccc2)c2ccc(Cl)cc2)CC1 (stereo not given) as the molecule, how does the Potency read?
**A.** The Potency was “inactive”.

**Q.** With Cc1ccc(-n2nc(C(C)(C)C)cc2NC(=O)Nc2ccc(OCCN3CCOCC3)c3ccccc23)cc1 as the molecule, how does the “activity change, negative = cytotoxic” value read?
**A.** The value was -21.5% (inactive).

**Q.** Which Potency does the source give for CC(C)(Sc1ccc(CCN(CCCCC2CCCCC2)C(=O)NC2CCCCC2)cc1)C(=O)O here?
**A.** The Potency was 23.5 µM (active).

**Q.** With Clc1cccc(Cl)c1NC1=NCCN1 as the molecule, how does the Potency read?
**A.** Its Potency is “inactive”.

**Q.** Which “activity change, negative = cytotoxic” value does the source give for CC(C[N+](C)(C)C)OC(N)=O (stereo not given) here?
**A.** The value was 2.17% (inactive).

**Q.** Which Potency does the source give for CS(=O)(=O)c1cccc(CNc2nc(Nc3ccc4c(c3)CCC(=O)N4)ncc2C(F)(F)F)c1 here?
**A.** The Potency was 16.6 µM (active).

**Q.** With CC(=O)Oc1ccccc1C(=O)O as the molecule, how does the Potency read?
**A.** Its Potency is “inactive”.

**Q.** For O=C(O)CCc1ccc(NCc2cccc(Oc3ccccc3)c2)cc1, which “activity change, negative = cytotoxic” value is on record?
**A.** The value was 0.344% (inactive).

**Q.** With CC(C)(C)NCC(O)c1ccc(O)c(CO)c1 (stereo not given) as the molecule, how does the Potency read?
**A.** The Potency was “inactive”.

**Q.** For c1ccc([C@H]2CN3CCSC3=N2)cc1, which Potency is on record?
**A.** Its Potency is “inactive”.

**Q.** With C[C@]12CCC(=O)C=C1CC[C@@H]1[C@@H]2[C@@H](O)C[C@@]2(C)[C@H]1CC[C@]2(O)C(=O)CO as the molecule, how does the “activity change, negative = cytotoxic” value read?
**A.** The value was 24.5% (inactive).

**Q.** With CNC[C@H](O)c1cccc(O)c1 as the molecule, how does the Potency read?
**A.** Its Potency is “inactive”.

**Q.** For N[C@@H]1CONC1=O, which Potency is on record?
**A.** The Potency was “inactive”.

assay: qHTS of pediatric cancer cell lines to identify multiple opportunities for drug repurposing: Primary screen for SK-N-SH cells (AID 1347098); details: SK-N-SH viability, CellTiter-Glo luminescence, 48 h; series mostly up to 57 µM; activity change, negative = cytotoxic: at the top concentration; also: nearly all actives have a fitted effect of over 65% in size;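 as to activity change, negative = cytotoxic: DMSO served as neutral control and bortezomib at 2.3 µM as positive control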
Procedure, shortened: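 Cells (500-1,000/well) rested 5 h, then received compounds for 48 h; metabolically active cells were measured by CellTiter-Glo luminescence. Final concentrations spanned up to 46 µM (MIPE, 11-point) or 0.59 nM-46 µM (NPC, 8-point) in primary screens, 11-point in follow-ups.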

**Q.** For NS(=O)(=O)c1cc2c(cc1Cl)NC=NS2(=O)=O, which Potency is on record?
**A.** Its Potency is “inactive”.

**Q.** For COc1cc2c(cc1OC)CN(CCc1ccc(NC(=O)c3cccc4c(=O)c5cccc(OC)c5[nH]c34)cc1)CC2, which Potency is on record?
**A.** The Potency was 12.1 µM (active).

**Q.** For CCCc1nc2c(C)cc(-c3nc4ccccc4n3C)cc2n1Cc1ccc(-c2ccccc2C(=O)O)cc1, which Potency is on record?
**A.** Its Potency is “inactive”.

**Q.** Which Potency does the source give for CC(C)NCC(O)COc1ccc(COCCOC(C)C)cc1 (stereo not given) here?
**A.** The Potency was “inactive”.

**Q.** Which Potency does the source give for NCCc1ccc(O)c(O)c1 here?
**A.** The Potency was “inactive”.

**Q.** With Oc1ccc(C2CNCCc3c2cc(O)c(O)c3Cl)cc1 (stereo not given) as the molecule, how does the Potency read?
**A.** The Potency was “inactive”.

**Q.** With CCC(C)n1ncn(-c2ccc(N3CCN(c4ccc(OC[C@H]5CO[C@](Cn6cncn6)(c6ccc(Cl)cc6Cl)O5)cc4)CC3)cc2)c1=O (stereo not given in full) as the molecule, how does the “activity change, negative = cytotoxic” value read?
**A.** The value was -4.67% (inactive).

**Q.** With CCc1ccc(CCOc2ccc(CC3SC(=O)NC3=O)cc2)nc1 (stereo not given) as the molecule, how does the Potency read?
**A.** Its Potency is “inactive”.

**Q.** With O=c1n(CCCN2CCN(c3cccc(Cl)c3)CC2)nc2ccccn12 as the molecule, how does the Potency read?
**A.** Its Potency is “inactive”.

**Q.** For Cc1cnc(NC(=O)C2=C(O)c3ccccc3S(=O)(=O)N2C)s1, which “activity change, negative = cytotoxic” value is on record?
**A.** The value was -8.35% (inactive).

**Q.** With Nc1ccc(S(=O)(=O)Nc2ccnn2-c2ccccc2)cc1 as the molecule, how does the Potency read?
**A.** The Potency was “inactive”.

**Q.** Which “activity change, negative = cytotoxic” value does the source give for NC(=O)c1cnccn1 here?
**A.** The value was 2.43% (inactive).

**Q.** Which “activity change, negative = cytotoxic” value does the source give for CCCCNc1cc(C(=O)O)cc(S(N)(=O)=O)c1Oc1ccccc1 here?
**A.** Its value is -29.6% (inactive).

**Q.** With Cc1[nH]c(=O)c(C#N)cc1-c1ccc2nccn2c1 as the molecule, how does the “activity change, negative = cytotoxic” value read?
**A.** The value was 2.96% (inactive).

**Q.** Which Potency does the source give for OC(CCN1CCCCC1)(c1ccccc1)C1CC2C=CC1C2 (stereo not given) here?
**A.** The Potency was “inactive”.

**Q.** For NC(=O)c1ccc(I)c([N+](=O)[O-])c1, which “activity change, negative = cytotoxic” value is on record?
**A.** The value was 29.1% (inactive).

**Q.** With CC(c1cc2ccccc2s1)N(O)C(N)=O (stereo not given) as the molecule, how does the Potency read?
**A.** Its Potency is “inactive”.

**Q.** With O=C1CCC(N2C(=O)c3ccccc3C2=O)C(=O)N1 (stereo not given) as the molecule, how does the Potency read?
**A.** The Potency was “inactive”.

**Q.** Which Potency does the source give for O=C(O)COCCN1CCN(C(c2ccccc2)c2ccc(Cl)cc2)CC1 (stereo not given) here?
**A.** The Potency was “inactive”.

**Q.** With Cc1ccc(-n2nc(C(C)(C)C)cc2NC(=O)Nc2ccc(OCCN3CCOCC3)c3ccccc23)cc1 as the molecule, how does the Potency read?
**A.** The Potency was 0.541 µM (active).

**Q.** With Clc1cccc(Cl)c1NC1=NCCN1 as the molecule, how does the Potency read?
**A.** Its Potency is “inactive”.

**Q.** Which Potency does the source give for CC(C[N+](C)(C)C)OC(N)=O (stereo not given) here?
**A.** Its Potency is “inactive”.

**Q.** For CS(=O)(=O)c1cccc(CNc2nc(Nc3ccc4c(c3)CCC(=O)N4)ncc2C(F)(F)F)c1, which Potency is on record?
**A.** Its Potency is 24.1 µM (active).

**Q.** Which Potency does the source give for CC(=O)Oc1ccccc1C(=O)O here?
**A.** The Potency was “inactive”.

**Q.** Which “activity change, negative = cytotoxic” value does the source give for O=C(O)CCc1ccc(NCc2cccc(Oc3ccccc3)c2)cc1 here?
**A.** The value was 16.2% (inactive).

**Q.** With CC(C)(C)NCC(O)c1ccc(O)c(CO)c1 (stereo not given) as the molecule, how does the Potency read?
**A.** The Potency was “inactive”.

**Q.** For c1ccc([C@H]2CN3CCSC3=N2)cc1, which Potency is on record?
**A.** Its Potency is “inactive”.

**Q.** For C[C@]12CCC(=O)C=C1CC[C@@H]1[C@@H]2[C@@H](O)C[C@@]2(C)[C@H]1CC[C@]2(O)C(=O)CO, which “activity change, negative = cytotoxic” value is on record?
**A.** The value was 9.84% (inactive).

**Q.** Which Potency does the source give for CNC[C@H](O)c1cccc(O)c1 here?
**A.** The Potency was “inactive”.

**Q.** For N[C@@H]1CONC1=O, which Potency is on record?
**A.** Its Potency is “inactive”.
